# Results from PubChem BioAssay.
# “And” between values parts separate entries of the source, which are not always exact repeats. Equal entries are not always repeated. The source made the active and inactive calls.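 Rule for the calls, unless noted: active = compounds whose cell count with miR-34 switched on is under 0.7 times the count with it off; inactive = the rest.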
# Experiments:
# [1] = sensitizers of A549 cells to miR-34 induction, primary screen, imaging, A549 dox-inducible miR-34, nuclei and caspase counts (AID 1347080); conditions: A549 miR-34 inducible, Hoechst nuclei count, 48 h
# [2] = circadian clock period modulators, cell-based, LOPAC library, luminescence reporter (AID 2774; call rule not given here;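 note: values are relative to mean of DMSO wells on each plate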); conditions: circadian reporter cells, at 7 µM, actives lie on both sides
# [3] = system: Hepatitis C virus NS3 helicase; assay: HCV NS3 helicase inhibitors, primary screen, biochemical, fluorescence polarization, LOPAC1280 library (AID 687035; in the data active = inhibition above about 37%); conditions: Purified HCV NS3 helicase, Cy5-dT15 ssDNA binding fluorescence polarization; stronger effect = higher value; concentration not given here
# [4] = Cy5 fluorescence quenching or enhancement artefacts, artefact control for HCV NS3 helicase inhibitor project, biochemical, LOPAC1280 (AID 687037; call rule not given here); conditions: Cy5-DNA-NS3h complex fluorescence interference counterscreen
# [5] = inhibitors of Cryptococcus chitosan production, flow cytometry, Cibacron Brilliant Red staining (AID 1347148; call rule not given here;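 note: compound exposure lasted three days at 37 degrees C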); conditions: Cryptococcus neoformans chitosan, stronger effect = lower value; at 10 µM unless noted
# [6] = phospholipid biosynthesis inhibitors in animal cells, primary screen, cell-based, LOPAC library, screen 4 (AID 1347384; call rule not given here); conditions: phospholipid biosynthesis inhibition screen, at 10 µM
# [7] = viability rescue of complex I mutant cybrids, primary screen, cell-based, galactose medium, ATP luminescence (AID 1645843;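 active = z-score of at least 1.8 in each of two replicates, scored against plate mean and spread of sample wells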;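 note: positive z means more ATP and so rescue of galactose-driven cybrid death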); conditions: complex I mutant cybrid cells, 72 h, stronger effect = higher value
# [8] = hESC survival regulators, cell-based (AID 493140; call rule not given here;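 note: cells exposed to compounds for four days before counting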); conditions: human embryonic stem cell survival screen; stronger effect = higher value
# [9] = stronger effect = lower value, cell number ratio, induced over uninduced
# [10] = measured here: relative caspase fold change +Dox/-Dox
# [11] = measured here: total cells with miR-34 induction, stronger effect = lower value
# [12] = measured here: total cells without miR-34 induction
smiles,measurement,setting,value
CC(C(=O)Nc1cccc(N=Cc2c(O)ccc3ccccc23)c1)c1ccccc1 (stereo not given),fold change,[1]; [9],0.971 (inactive)
same,fold change,[1]; [10],1.6
same,cell count,[1]; [11],5970
same,cell count,[1]; [12],6150
CCCCCCC(=O)SC[C@H](COP(=O)([O-])OCC[N+](C)(C)C)SC(=O)CCCCCC,fold change,[1]; [9],0.918 (inactive)
same,fold change,[1]; [10],0.72
same,cell count,[1]; [11],5570
same,cell count,[1]; [12],6070
CCCCCCC[C@H](O)/C=C/[C@H]1[C@H](O)CC(=O)[C@@H]1C/C=C\CCCC(=O)O,fold change,[1]; [9],0.933 (inactive)
same,fold change,[1]; [10],1.19
same,cell count,[1]; [11],5790
same,cell count,[1]; [12],6200
CCCCCCCC/C=C\CCCCCCCC(=O)N[C@H](CO)Cc1ccc(O)cc1,fold change,[1]; [9],1.03 (inactive)
same,fold change,[1]; [10],1.33
same,cell count,[1]; [11],6010
same,cell count,[1]; [12],5860
O=C1C[C@@H]2[C@@H](CC[C@@H](O)CCc3ccccc3)[C@H](O)C[C@@H]2O1,fold change,[1]; [9],1.01 (inactive)
same,fold change,[1]; [10],0.657
same,cell count,[1]; [11],6130
same,cell count,[1]; [12],6050
CCCCC/C=C/C=C1/C=CC(=O)[C@@H]1CCCCCCC(=O)O,fold change,[1]; [9],1.71 (inactive)
same,fold change,[1]; [10],0.938
same,cell count,[1]; [11],5570
same,cell count,[1]; [12],3250
CCCCC[C@H](O)CC[C@@H]1[C@@H](CCCCCCC(=O)O)[C@@H](O)C[C@H]1O,fold change,[1]; [9],0.832 (inactive)
same,fold change,[1]; [10],1.1
same,cell count,[1]; [11],6210
same,cell count,[1]; [12],7460
CCCCC[C@H](O)/C=C/[C@H]1C2COC(C2)[C@@H]1C/C=C\CCCC(=O)O (stereo not given in full),fold change,[1]; [9],0.904 (inactive)
same,fold change,[1]; [10],0.954
same,cell count,[1]; [11],5380
same,cell count,[1]; [12],5950
N[C@@H](CSCCB(O)O)C(=O)O,fold change,[1]; [9],1.01 (inactive)
same,fold change,[1]; [10],1.73
same,cell count,[1]; [11],6340
same,cell count,[1]; [12],6260
CCCCCCCCCCCCC(=O)N[C@H]1CCOC1=O,fold change,[1]; [9],0.915 (inactive)
same,fold change,[1]; [10],1.35
same,cell count,[1]; [11],5190
same,cell count,[1]; [12],5670
CCCCCCCCCC(=O)N[C@@H](CN1CCOCC1)[C@@H](O)c1ccccc1,fold change,[1]; [9],0.924 (inactive)
same,fold change,[1]; [10],0.927
same,cell count,[1]; [11],5480
same,cell count,[1]; [12],5940
C[C@@]1(C2CCCC2)Cc2cc(OCC(=O)O)c(Cl)c(Cl)c2C1=O,period change,[2],0.04 h (inactive)
same,inhibition,[3],-6% (inactive)
same,fluorescence ratio (interference),[4],1 (inactive)
same,fold change,[1]; [9],1.13 (inactive) and 0.909 (inactive)
same,fold change,[1]; [10],0.91 and 1.29
same,cell count,[1]; [11],11200 and 5500
same,cell count,[1]; [12],9900 and 6050
same,fold fluorescence,[5],4.41 [at 140 µM] (inactive)
same,outcome,[6],inactive
same,z-score,[7],0.845 (inactive)
CC/C=C\C/C=C\C/C=C\CCCCCCCC(=O)O,survival,[8],92.8 (inactive)
same,fold change,[1]; [9],0.97 (inactive) and 0.988 (inactive)
same,fold change,[1]; [10],1.3 and 0.691
same,cell count,[1]; [11],6070 and 5710
same,cell count,[1]; [12],6250 and 5780
same,fold fluorescence,[5],4.4 (inactive)
CCCCC[C@H]1/C=C/[C@@H]2[C@@H](C/C=C\CCCC(=O)O1)[C@@H](O)C[C@H]2O,fold change,[1]; [9],0.933 (inactive)
same,fold change,[1]; [10],1
same,cell count,[1]; [11],4270
same,cell count,[1]; [12],4580
CCCC1([C@@H](O)C/C=C/[C@H]2C(O)CC(=O)[C@@H]2CCCCCCC(=O)OC)CCC1 (stereo not given in full),fold change,[1]; [9],1.02 (inactive)
same,fold change,[1]; [10],1.54
same,cell count,[1]; [11],6030
same,cell count,[1]; [12],5910
CCCCC[C@H](O)/C=C/[C@H]1C=CC(=O)[C@@H]1CCCCCCC(=O)O,survival,[8],103 (inactive)
same,fold change,[1]; [9],0.912 (inactive) and 0.844 (inactive)
same,fold change,[1]; [10],1.4 and 1.79
same,cell count,[1]; [11],5980 and 4550
same,cell count,[1]; [12],6560 and 5390
same,fold fluorescence,[5],4.35 (inactive)
NC(=S)NCCC[C@H](N)C(=O)O,fold change,[1]; [9],0.92 (inactive) and 1.03 (inactive)
same,fold change,[1]; [10],1.34 and 0.799
same,cell count,[1]; [11],5590 and 6220
same,cell count,[1]; [12],6080 and 6060
same,fold fluorescence,[5],2.92 [at 261.4 µM] (inactive)
O=c1oc(Cl)c(Cl)c2ccccc12,period change,[2],-0.015 h (inactive)
same,inhibition,[3],-3% (inactive)
same,fluorescence ratio (interference),[4],1 (inactive)
same,fold change,[1]; [9],1.11 (inactive) and 1.06 (inactive)
same,fold change,[1]; [10],1.14 and 0.927
same,cell count,[1]; [11],6300 and 1380
same,cell count,[1]; [12],5680 and 1300
same,fold fluorescence,[5],6.4 [at 232.5 µM] (inactive)
same,outcome,[6],inactive
same,z-score,[7],-1.02 (inactive)
C#CCOc1ccccc1CCCCCC(=O)O,fold change,[1]; [9],1.11 (inactive)
same,fold change,[1]; [10],0.728
same,cell count,[1]; [11],5930
same,cell count,[1]; [12],5330
O=P(O)(O)O[C@H]1[C@@H](O)[C@H](O)[C@@H](OP(=O)(O)O)[C@H](OP(=O)(O)O)[C@H]1O,fold change,[1]; [9],0.877 (inactive)
same,fold change,[1]; [10],1.8
same,cell count,[1]; [11],5820
same,cell count,[1]; [12],6630
NCCNS(=O)(=O)c1cccc2c(Cl)cccc12,inhibition,[3],-2% (inactive)
same,fluorescence ratio (interference),[4],1 (inactive)
same,fold change,[1]; [9],1.01 (inactive) and 0.93 (inactive)
same,fold change,[1]; [10],0.86 and 1.13
same,cell count,[1]; [11],9070 and 4030
same,cell count,[1]; [12],9000 and 4330
same,fold fluorescence,[5],10.8 [at 175.6 µM] (inactive)
same,outcome,[6],inactive
same,z-score,[7],-0.845 (inactive)
O=C(O)CCCCCCC1C(=O)N(Cc2ccccc2)C(=O)N1NCC(O)C1CCCCC1 (stereo not given),fold change,[1]; [9],0.813 (inactive)
same,fold change,[1]; [10],2.25
same,cell count,[1]; [11],5360
same,cell count,[1]; [12],6590
O=c1[nH]c2cc(C(F)(F)F)ccc2n1-c1cc(C(F)(F)F)ccc1O,period change,[2],-0.3 h (inactive)
same,inhibition,[3],-6% (inactive)
same,fluorescence ratio (interference),[4],0.9 (inactive)
same,fold change,[1]; [9],0.996 (inactive) and 0.985 (inactive)
same,fold change,[1]; [10],0.925 and 0.952
same,cell count,[1]; [11],9130 and 5130
same,cell count,[1]; [12],9180 and 5210
same,fold fluorescence,[5],3.32 [at 138 µM] (inactive)
same,outcome,[6],inactive
same,z-score,[7],0.585 (inactive)
